Measurements from the supplement of paper PMC9262897, “Low-cost anti-mycobacterial drug discovery using engineered E. coli” (Nature Communications, 2022).
Structures can show the parent of a compound that is named as a salt. ± gives the standard deviation of the averaged measurements.

What was measured:
Experiment in all cases: growth (OD600 after 10 h); higher = more growth (less inhibition)
[1] = tested on: E. coli TESEC Alr+ wild-type control; conditions: compound 0.1 mM; raw OD600 reference: median of DMSO wells 0.241, cell-free background 0.041
Method: (§1)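 TESEC Mtb Alr E. coli, or the Alr+ wild-type control, in 384-well plates with Prestwick library compounds at 0.1 mM and 1% DMSO, across arabinose induction levels of 1E3 to 1E7 nM. Growth is read as OD600 after 10 h at 37 °C in triplicate biological replicates.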

E. coli TESEC Mtb Alr [2] = conditions: compound 0.1 mM
Method: as §1

E. coli TESEC Mtb Asd = conditions: compound 0.1 mM
Method: (§2)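 TESEC E. coli strains in which the native enzyme is deleted and replaced by arabinose-inducible Mtb Asd, DapB, CysH or TrpD, each grown in its selective medium. Strains were screened against the Prestwick library at 0.1 mM and 1% DMSO in 384-well format at low and high arabinose induction. Growth is read as OD600 after 10 h in triplicate.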

E. coli TESEC Mtb DapB = conditions: compound 0.1 mM
Method: as §2

[3] = tested on: E. coli TESEC Alr+ wild-type control; conditions: compound 0.1 mM; raw OD600 reference: median of DMSO wells 0.49, cell-free background 0.052
Method: (§3)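 TESEC Mtb Alr E. coli (ΔaraC ΔtolC ΔentC Δalr ΔdadX, arabinose-inducible Mtb Alr) or the Alr+ wild-type control strain, grown in defined M9-fructose medium without D-alanine in 96-well plates with Prestwick library compounds at 0.1 mM and 1% DMSO. Low Alr induction is 0.1 µM arabinose and high induction is 10 mM arabinose.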

E. coli TESEC Mtb Alr [4] = conditions: compound 0.1 mM; remark: listed apart in the source
Method: as §3

[5] = arabinose 1000 nM, raw OD600 reference: median of DMSO wells 0.294, cell-free background 0.041
[6] = arabinose 10000 nM, raw OD600 reference: median of DMSO wells 0.264, cell-free background 0.041
[7] = arabinose 100000 nM, raw OD600 reference: median of DMSO wells 0.201, cell-free background 0.041
[8] = arabinose 1000000 nM, raw OD600 reference: median of DMSO wells 0.193, cell-free background 0.041
[9] = arabinose 10000000 nM, raw OD600 reference: median of DMSO wells 0.146, cell-free background 0.041
[10] = arabinose induction (level): High, raw OD600 reference: median of DMSO wells 0.331, cell-free background 0.041
[11] = arabinose induction (level): Low, raw OD600 reference: median of DMSO wells 0.417, cell-free background 0.041
[12] = arabinose induction (level): High, raw OD600 reference: median of DMSO wells […], cell-free background 0.041
[13] = arabinose induction (level): Low, raw OD600 reference: median of DMSO wells 0.227, cell-free background 0.041
[14] = arabinose 100 nM, raw OD600 reference: median of DMSO wells 0.413, cell-free background 0.052
[15] = arabinose 10000000 nM, raw OD600 reference: median of DMSO wells […], cell-free background 0.052

| SMILES | growth [1] | growth (E. coli TESEC Mtb Alr [2]; [5]) | growth (E. coli TESEC Mtb Alr [2]; [6]) | growth (E. coli TESEC Mtb Alr [2]; [7]) | growth (E. coli TESEC Mtb Alr [2]; [8]) | growth (E. coli TESEC Mtb Alr [2]; [9]) | growth (E. coli TESEC Mtb Asd; [10]) | growth (E. coli TESEC Mtb Asd; [11]) | growth (E. coli TESEC Mtb DapB; [12]) | growth (E. coli TESEC Mtb DapB; [13]) | growth [3] | growth (E. coli TESEC Mtb Alr [4]; [14]) | growth (E. coli TESEC Mtb Alr [4]; [15]) |
| --- | --- | --- | --- | --- | --- | --- | --- | --- | --- | --- | --- | --- | --- |
| CO[C@H]1/C=C/O[C@@]2(C)Oc3c(C)c(O)c4c(O)c(c(/C=N/N5CCN(C6CCCC6)CC5)c(O)c4c3C2=O)NC(=O)/C(C)=C\C=C\[C@H](C)[C@H](O)[C@@H](C)[C@@H](O)[C@@H](C)[C@H](OC(C)=O)[C@@H]1C [Rifapentine] | 0.0433 ± 0.00049 | 0.0468 ± 0.0029 | 0.04193 ± 0.00032 | 0.042 ± 0.00082 | 0.0431 ± 0.0013 | 0.04243 ± 0.00025 | 0.0584 ± 0.0025 | 0.0547 ± 0.0039 | 0.102 ± 0.087 | 0.0512 ± 0.00082 | 0.05153 ± 0.00031 | 0.0847 ± 0.014 | 0.0548 ± 0.0062 |
| OC(CCN1CCCCC1)(c1ccccc1)c1ccccc1 [Pridinol methanesulfonate salt] | 0.226 ± 0.0064 | 0.299 ± 0.011 | 0.28 ± 0.012 | 0.193 ± 0.0055 | 0.177 ± 0.0082 | 0.151 ± 0.0016 | 0.468 ± 0.015 | 0.466 ± 0.027 | 0.194 ± 0.02 | 0.262 ± 0.035 | 0.469 ± 0.027 | 0.397 ± 0.032 | 0.352 ± 0.011 |
| CC(C)(C)C(=O)OCOC(=O)[C@@H]1N2C(=O)[C@@H](/N=C/N3CCCCCC3)[C@H]2SC1(C)C [Pivmecillinam hydrochloride] | 0.184 ± 0.0062 | 0.249 ± 0.0036 | 0.282 ± 0.0063 | 0.326 ± 0.0058 | 0.191 ± 0.016 | 0.191 ± 0.021 | 0.323 ± 0.028 | 0.363 ± 0.022 | 0.218 ± 0.022 | 0.222 ± 0.024 | 0.509 ± 0.096 | 0.4196 ± 0.0028 | 0.344 ± 0.012 |
| C#C[C@]1(O)CC[C@H]2[C@@H]3CCC4=C(CCC(=O)C4)[C@H]3CC[C@@]21C [Norethynodrel] | 0.133 ± 0.013 | 0.142 ± 0.0092 | 0.107 ± 0.0051 | 0.157 ± 0.0071 | 0.0575 ± 0.0014 | 0.089 ± 0.0065 | 0.128 ± 0.016 | 0.13 ± 0.006 | 0.149 ± 0.0054 | 0.17 ± 0.01 | 0.355 ± 0.005 | 0.399 ± 0.0064 | 0.17 ± 0.018 |
| CN1CCCN(C(c2ccccc2)c2ccc(Cl)cc2)CC1 (configuration not stated) [Homochlorcyclizine dihydrochloride] | 0.189 ± 0.0068 | 0.137 ± 0.082 | 0.169 ± 0.0051 | 0.09 ± 0.04 | 0.0532 ± 0.00092 | 0.0545 ± 0.00056 | 0.123 ± 0.011 | 0.152 ± 0.015 | 0.169 ± 0.0068 | 0.215 ± 0.039 | 0.498 ± 0.047 | 0.413 ± 0.0053 | 0.118 ± 0.018 |
| CCC(=O)OCC(=O)[C@@]1(OC(=O)CC)[C@H](C)C[C@H]2[C@H]3[C@H]([C@@H](O)C[C@@]21C)[C@@]1(C)C=CC(=O)C=C1C[C@H]3Cl [Alclometasone dipropionate] | 0.21 ± 0.0058 | 0.318 ± 0.028 | 0.277 ± 0.017 | 0.226 ± 0.07 | 0.127 ± 0.022 | 0.217 ± 0.065 | 0.209 ± 0.013 | 0.459 ± 0.032 | 0.198 ± 0.0033 | 0.215 ± 0.0041 | 0.492 ± 0.04 | 0.401 ± 0.0078 | 0.241 ± 0.04 |
| CCN(CCO)CCCC(C)Nc1ccnc2cc(Cl)ccc12 (configuration not stated) [Hydroxychloroquine sulfate] | 0.228 ± 0.0034 | 0.282 ± 0.011 | 0.27 ± 0.0028 | 0.19 ± 0.015 | 0.1939 ± 0.0019 | 0.147 ± 0.0019 | 0.265 ± 0.052 | 0.352 ± 0.013 | 0.198 ± 0.0048 | 0.24 ± 0.04 | 0.54 ± 0.024 | 0.405 ± 0.01 | 0.354 ± 0.017 |
| N=C(N)NS(=O)(=O)c1ccc(N)cc1 [Sulfaguanidine] | 0.249 ± 0.013 | 0.292 ± 0.029 | 0.26 ± 0.0047 | 0.227 ± 0.027 | 0.173 ± 0.0041 | 0.143 ± 0.0034 | 0.38 ± 0.028 | 0.383 ± 0.021 | 0.203 ± 0.0078 | 0.249 ± 0.032 | 0.431 ± 0.022 | 0.41 ± 0.016 | 0.383 ± 0.022 |
| COc1ccc2c(c1)N(C[C@H](C)CN(C)C)c1ccccc1S2 [Methotrimeprazine maleat salt] | 0.187 ± 0.0042 | 0.25 ± 0.015 | 0.274 ± 0.015 | 0.2 ± 0.0049 | 0.139 ± 0.0095 | 0.179 ± 0.002 | 0.131 ± 0.0046 | 0.2312 ± 0.0023 | 0.1934 ± 0.0013 | 0.211 ± 0.012 | 0.477 ± 0.023 | 0.402 ± 0.0072 | 0.282 ± 0.02 |
| CCN(CCCc1ccccc1)CCCc1ccccc1 [Alverine citrate salt] | 0.205 ± 0.011 | 0.221 ± 0.013 | 0.286 ± 0.0067 | 0.177 ± 0.0094 | 0.1472 ± 0.00053 | 0.156 ± 0.011 | 0.211 ± 0.032 | 0.4 ± 0.074 | 0.153 ± 0.0058 | 0.205 ± 0.054 | 0.48 ± 0.026 | 0.418 ± 0.0047 | 0.328 ± 0.0065 |
| CC1(C)O[C@@H]2[C@@H](CO[C@@]3(COS(N)(=O)=O)OC(C)(C)O[C@@H]23)O1 [Topiramate] | 0.234 ± 0.0043 | 0.291 ± 0.0074 | 0.2714 ± 0.0027 | 0.18 ± 0.018 | 0.204 ± 0.0062 | 0.136 ± 0.0016 | 0.243 ± 0.055 | 0.295 ± 0.057 | 0.19 ± 0.01 | 0.203 ± 0.022 | 0.541 ± 0.075 | 0.4226 ± 0.0021 | 0.302 ± 0.0096 |
| C[C@]12C[C@H](O)[C@H]3[C@@H](CCC4=CC(=O)CC[C@@]43C)[C@@H]1CC[C@@H]2C(=O)CO [Corticosterone] | 0.143 ± 0.0016 | 0.195 ± 0.006 | 0.252 ± 0.011 | 0.143 ± 0.015 | 0.16 ± 0.0065 | 0.134 ± 0.0044 | 0.235 ± 0.059 | 0.268 ± 0.055 | 0.179 ± 0.017 | 0.206 ± 0.032 | 0.418 ± 0.033 | 0.402 ± 0.017 | 0.246 ± 0.0064 |
| NC(N)=Nc1nc(CSCC/C(N)=N/S(N)(=O)=O)cs1 [Famotidine] | 0.248 ± 0.0073 | 0.298 ± 0.013 | 0.273 ± 0.014 | 0.203 ± 0.03 | 0.187 ± 0.0063 | 0.151 ± 0.011 | 0.348 ± 0.074 | 0.436 ± 0.038 | 0.206 ± 0.043 | 0.203 ± 0.025 | 0.465 ± 0.058 | 0.413 ± 0.0053 | 0.328 ± 0.014 |
| C[C@H]1O[C@H](O[C@H]2[C@H](O)[C@@H](O)[C@@H](O[C@@H]([C@H](O)[C@@H](O)C=O)[C@H](O)CO)O[C@@H]2CO)[C@H](O)[C@@H](O)[C@@H]1N[C@H]1C=C(CO)[C@@H](O)[C@H](O)[C@H]1O [Acarbose] | 0.261 ± 0.0036 | 0.313 ± 0.0078 | 0.25 ± 0.005 | 0.244 ± 0.0037 | 0.182 ± 0.0045 | 0.145 ± 0.013 | 0.322 ± 0.026 | 0.476 ± 0.036 | 0.196 ± 0.018 | 0.236 ± 0.037 | 0.458 ± 0.0055 | 0.396 ± 0.013 | 0.3792 ± 0.0032 |
